# According to PubChem BioAssay:
# Calls of active or inactive are those of the source. How the calls were made is not given here.
# Test: Brca1-Bard1 BiLC signal decrease – luminescence, single concentration, counter-screen for Mdm2/MdmX interaction inhibitor project, confirmation (AID 504668)
# Details: Brca1/Bard1 bimolecular luciferase complementation counterscreen, at 8 µM, hits give high values
row,Structure (SMILES),inhibition
1,C[C@@]12C(=O)Nc3cc(Cl)ccc3C(=O)N1[C@H]1c3cc(Br)ccc3OC[C@@H]1[C@@H]2c1ccccc1,30.8% (active)
2,Cc1ccc(-n2ncc3c(SCc4ccccn4)ncnc32)c(C)c1,27.6% (active)
3,CCOc1ccccc1Nc1nnc(SC(C)C(=O)Nc2nc(-c3ccccc3)cs2)s1 (stereo not given),35.2% (active)
4,CN1CCN(C(c2ccc(C(F)(F)F)cc2)c2ccc3cccnc3c2O)CC1 (stereo not given),27.9% (active)
5,Oc1c(CN2CCCC2)cc(COCc2ccccc2)c2cccnc12,32.2% (active)
6,COc1ccccc1-n1c(-c2ccccc2)c[n+]2c1CCc1ccccc1-2,29% (active)
7,C=CCc1cccc(/C=N/NC(=O)CNc2ccccc2)c1O,32.9% (active)
8,COc1cc(/C=C2\CC/C(=C\c3cc(OC)c(O)c(OC)c3)C2=O)cc(OC)c1O,25.6% (active)
9,Cc1ccc(C(=O)N2C(CC(=O)Nc3ccc(Cl)cc3)C(=O)NC3CCCCC32)cc1 (stereo not given),24.8% (active)
10,C[C@@]12C(=O)Nc3ccccc3C(=O)N1[C@H]1c3cc(Br)ccc3OC[C@@H]1[C@@H]2c1ccccc1,30.8% (active)
11,Oc1ccc(COCc2ccccc2)c2cccnc12,28.7% (active)
12,O=C(Nc1ccc(Cl)cc1)Nc1ccc(N2CCCC2)c(S(=O)(=O)Nc2ccccc2Cl)c1,24% (active)
13,C=C1C(O)[C@@H]2O[C@]3(CC[C@H](/C=C/C(C)[C@@H]4CC(C)=CC5(O[C@H](C[C@@](C)(O)CO)CCC5O)O4)O3)CC[C@H]2O[C@@H]1C(O)CC(C)[C@H]1OC2(CCCCO2)CCC1C (stereo not given in full),33.4% (active)
14,Cc1ncc(CO)c(/C=N/Nc2ccc(C(F)(F)F)cn2)c1O,33.8% (active)
15,CCOc1ccccc1CNC(=O)c1cc2oc3ccccc3c2n1C,26.3% (active)
16,Cc1nc(SCC(=O)Nc2ccc(S(=O)(=O)N3CCOCC3)cc2)c2c(C)c(C)sc2n1,28.6% (active)
17,CCN1CCN(c2ccc(Nc3ccnc4ccccc34)cc2)CC1,29.8% (active)
18,C=CCn1c(O)c(N=NC(=S)Nc2cccc(C)c2)c2ccccc21,33.1% (active)
19,CCCC(=O)NC(c1cccs1)c1cc(Cl)c2cccnc2c1O (stereo not given),24.8% (active)
20,C=CCc1cccc(/C=N/NC(=O)c2ccc3nc[nH]c3c2)c1O,26.2% (active)

row,Structure (SMILES),inhibition
1,Oc1ccc(Br)cc1CNc1cccc2cccnc12,25.6% (active)
2,C[C@@H](NC(=O)OC(C)(C)C)c1nnc(S(=O)(=O)Cc2ccccc2)o1,24.9% (active)
3,Cc1ccccc1OCC(O)Cn1c(=N)n(Cc2ccccc2)c2ccccc21 (stereo not given),28.9% (active)
4,Cc1ccn2c(Nc3ccccc3C)c(-c3ccccn3)nc2c1,31.7% (active)
5,O=C(CCCN1C(=O)/C(=C/c2ccccc2)SC1=S)Nc1ccccc1O,29.9% (active)
6,C[n+]1c2n(c3ccccc31)N=C(c1ccc(-c3ccccc3)cc1)CS2,25.5% (active)
7,C=CC(=O)N1c2ccccc2Sc2ccc(NC(=O)OCC)cc21,35.2% (active)
8,CC(C)(C)c1ccc(-c2nnc3sc(-c4ccccn4)nn23)cc1,30.2% (active)
9,O=C1c2cccc3c([N+](=O)[O-])ccc(c23)C(=O)N1c1nccs1,27% (active)
10,O=C(N/N=C/c1cc(Br)ccc1O)c1ccccc1Cl,35.3% (active)
11,O=C(CCl)c1ccc2c(c1)CCN2C(=O)C1CC1,27% (active)
12,COc1ccc([C@@H]2[C@@H]3C(=O)N(C(C)(C)C)C(=O)[C@@H]3[C@]3(Cc4ccccc4)C(=O)N(c4ccc(Br)cc4)C(=O)N23)cc1,35.6% (active)
13,CCn1c(-c2ccc(C)cc2)nn(CC(=O)NCCc2ccccc2)c1=S,31.4% (active)
14,CN(CC(=O)Nc1ccccc1Cl)C(=O)COC(=O)c1nc(Cl)c(Cl)c(Cl)c1Cl,30.8% (active)
15,NC(N)=N/N=C/c1ccc(OCc2ccccc2Cl)cc1,32.5% (active)
16,CCOc1ccc(CN2CCN(CC(O)Cn3c4ccccc4c4ccccc43)CC2)cc1 (stereo not given),35.8% (active)
17,O=C1N(c2ccccc2)C[C@@H]2C[C@@H](c3cc4ccccc4o3)N3CCC[C@@]123,35.1% (active)
18,CN(C)C1CCN(Cc2cc(COCc3ccccc3)c3cccnc3c2O)C1 (stereo not given),32.8% (active)
19,CCN1CCN(CCNC(=O)c2ccc(/C=C3/Sc4ccccc4N(Cc4cccc(C)c4)C3=O)cc2)CC1,27.6% (active)
20,O=C(CCl)Nc1cccc(S(=O)(=O)NC2=NCCCCC2)c1,35.8% (active)
